# Compound activity: PubChem, National Center for Advancing Translational Sciences (NCATS)
# Pf growth 48h = P. falciparum growth inhibition at 48 hours (one generation). Potency, µM (doses to about 28.7 µM), hits mostly inhibitors. actives 5.9% (n = 310,000). P. falciparum luciferase growth in erythrocytes, 48 h
#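 Growth was read as firefly luciferase luminescence after a 48 h, 37 C, 5% CO2 exposure of compounds to reporter-bearing P. falciparum cultures (0.1% parasitemia, 2% hematocrit final) in Albumax-supplemented RPMI 1640.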
# SARS PLP yeast = SARS-CoV PLP inhibition in yeast. AID 485353. actives 0.19% (n = 330,000). S. cerevisiae expressing SARS-CoV PLpro, growth rescue. Potency, µM (doses to about 32.9 µM), hits mostly activators; calls by dose curve; also: nearly all actives have a fitted effect of over 55% in size
# NS1 function inh = inhibitors of influenza NS1 protein function | actives 0.4% (n = 270,000) | Potency, µM (highest dose often 46.1 µM); calls by dose curve; also: actives are rising curves; nearly all actives have a fitted effect of over 50% in size
#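 Recovery from NS1-induced slow growth read by OD600 in budding yeast switched to galactose assay medium (pH 6.0, -URA) at 1:100 dilution. Compound 23 nl per well; the matching strain lacking NS1 serves as control.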
# Pf growth 96h = P. falciparum growth inhibition at 96 hours. AID 504834. Potency, µM (doses to about 28.7 µM), hits mostly inhibitors. actives 6.9% (n = 320,000). P. falciparum luciferase reporter growth, 96 h
#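 Plates of compound plus infected erythrocytes (2% hematocrit, 0.05% parasitemia final) incubate 96 hours, 37 C, 5% CO2. Detection reagent added; reduced luminescence from the parasites' luciferase reporter flags inhibition.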
# A number is an active result; - = inactive; ? = inconclusive; . = no result shown; [ ] = another dose, or the depositor's remark. Compounds with a hit are over-represented: about 10% of the library has one in this group of screens. Unless noted, calls follow the shape of the dose curve; as a rule, active = well fitted inhibition curve with a large enough effect; inconclusive = small, poorly fitted or top-dose-only effect, or another doubt; inactive = no such curve, though single readings can be large or run the other way.
SMILES,Pf growth 48h,SARS PLP yeast,NS1 function inh,Pf growth 96h
COc1ccc(S(=O)(=O)N2CCC(n3cnc4cc(C(F)(F)F)ccc43)CC2)cc1,5.2µM,-,-,-
C=CCSC1=N/C(=C\c2ccc3c(c2)OCO3)C(=O)S1,-,-,-,0.41µM
Fc1cccc(CSc2ncnc3c2ncn3[C@H]2CCCS2)c1,.,.,-,.
CC(OC(=O)c1c2c(nc3ccccc13)/C(=C\c1ccc3c(c1)OCO3)CCC2)C(=O)Nc1ccc(S(N)(=O)=O)cc1 (configuration not stated),?,-,11µM,?
CCOC(=O)c1c(-c2ccc(OC)cc2)csc1NC(=O)CSc1ccccc1,.,-,-,13µM
Cc1ncc([N+](=O)[O-])n1CCN=[N+]=[N-],.,.,-,.
COc1cccc(-n2c(=O)c3cc(OC)c(OC)cc3n(CC(=O)Nc3cc(C)[nH]n3)c2=O)c1,-,-,-,?
CC1CN(C(=O)COC(=O)Cc2c(F)cccc2Cl)CC(C)O1 (configuration not stated),-,-,.,-
O=C(O)c1ccc(/C=C/c2nc3ccccc3c(=O)n2-c2ccc(Br)cc2)cc1,?,-,-,13µM
COC(=O)c1cn(NC(=O)C2CCC(C(C)(C)C)CC2)c(=O)c2ccccc12 (configuration not stated),-,-,-,4.1µM
O=C(Nc1ccc(Cl)cc1C(=O)NCC1CCCO1)c1ccco1 (configuration not stated),-,.,-,.
O=C(NC1=NCCS1)c1ccccc1OCc1ccc(F)cc1,-,-,.,-
Cc1ccc(NC(=O)CSCC(=O)NNC(=O)c2nn(C)c(=O)c3ccccc23)cc1,-,-,.,-
CCc1cc(-c2n[nH]c(CCC(=O)O)c2-c2nc3ccccc3n2C)c(O)cc1O,-,-,.,?
CCN(CC)CCN1C(=O)c2oc3ccccc3c(=O)c2C1c1ccc(F)cc1 (configuration not stated),2.94µM,-,-,9.28µM
O=S(=O)(c1ccc(F)c(F)c1)N1CCN(c2ccccn2)CC1,-,-,-,?
COc1cc(/C=C2/C(=N)N3OC(C)=CC3=NC2=O)ccc1OC(=O)c1ccco1,-,-,.,13µM
CCn1c(=O)n(-c2ccc(Cl)cc2)c(=O)c2c3c(sc21)COC(C)(C)C3,?,-,-,7.4µM
Cn1c(SCCCC(=O)c2ccc(Br)cc2)nnc1-c1ccncc1,.,-,-,8.28µM
Cc1c(Cl)cccc1NC(=O)COC(=O)Cn1cnc2c1c(=O)n(C)c(=O)n2C,-,-,.,-
CC(C)n1c(SCC(=O)N2CCN(C)CC2)nc2c1c(=O)n(C)c(=O)n2C,-,-,-,-
COc1ccc(C(CNC(=O)c2ccc3c(c2)OCCO3)N(C)C)cc1 (configuration not stated),-,-,-,-
CC(C)(C)c1ccc(-n2ncc3c2CCCC3NC(=O)C2(C(N)=O)CC2)cc1 (configuration not stated),-,-,-,13µM
O=C(CSc1nnc(-c2c[nH]c3ccccc23)o1)c1ccc(-c2ccccc2)cc1,-,?,?,-
COC(=O)c1ccccc1NC(=O)C(C)n1nc(C)c2c(C)n(-c3ccccc3)nc2c1=O (configuration not stated),?,-,-,9.3µM
SMILES,Pf growth 48h,SARS PLP yeast,NS1 function inh,Pf growth 96h
Cc1ccc(-c2cc(-c3ccc4c(c3)OCO4)c(C#N)c(N)n2)o1,?,-,-,.
C=CCN1CC(c2nc3ccccc3n2Cc2cccc3ccccc23)CC1=O (configuration not stated),?,-,-,12µM
Cc1cccc(NC(=O)c2ccc(S(=O)(=O)N3CCCCCC3)cc2)n1,?,-,.,?
CC(NC(=O)CSc1nnnn1C1CC1)c1ccccc1Br (configuration not stated),.,-,.,.
CC/C(=N\NC(=O)c1ccccc1O)c1c(O)n(C2CCCCC2)c(=O)[nH]c1=O,?,-,-,12µM
CC(C)Oc1cccc(-c2cc(C(=O)N3CCN(c4ncccn4)CC3)c3ccccc3n2)c1,.,-,-,9.3µM
O=C(Nc1ccccc1Cl)C1CCCN(S(=O)(=O)c2ccc(-n3cnnn3)cc2)C1 (configuration not stated),-,-,-,-
CCOc1ccc(NC(=O)CN(C)C(=O)COc2cccc3c2OC(C)(C)C3)cc1OCC,13.1µM,-,.,?
CC1(C)c2ccccc2N2CCC(=O)NC21/C=C/c1ccco1 (configuration not stated),?,-,-,10µM
CCc1ccc(Nc2n[n+](-c3ccccc3)c(-c3cccc(C)c3)s2)cc1,?,-,.,8.3µM
Nc1nc2ccccc2n1Cc1ccc(Cl)c(Cl)c1,10µM,-,-,?
O=S1(=O)N=C(N/N=C/c2cccs2)c2ccccc21,?,-,-,13.1µM
Cc1cc2c(c(CO)c1CCO)C(=O)[C@@H](C)[C@@H]2O,.,-,.,.
CCOC(=O)N1CC=C2C(C#N)=C(N)C(C#N)(C#N)[C@H](c3cccs3)C2C1 (some centres not stated),?,-,-,?
CC(C)C1(C)C(=O)N=C2c3ccccc3C(=O)N21 (configuration not stated),-,-,-,12µM
COc1ccccc1CCN1CCCC(CN(C)C(=O)c2ccoc2)C1 (configuration not stated),-,-,-,-
CN(CCOCCOc1ccc2ccccc2c1)Cc1ccccc1,.,-,-,14.7µM
CCOC(=O)NC(NC(=S)Nc1ccc(OC)cc1)C(Cl)(Cl)Cl (configuration not stated),-,-,-,?
O=C1c2oc3ccc(Cl)cc3c(=O)c2C(c2ccco2)N1CCN1CCOCC1 (configuration not stated),8.3µM,-,-,?
COc1ccc(N2CCN(C(=O)Cc3csc(NC(=O)Nc4ccccc4OC)n3)CC2)cc1,7.4µM,-,.,?
Cc1cc(C)n(-c2nc(Nc3ccccc3C)nc(-n3nc(C)cc3C)n2)n1,2.33µM,-,-,1.04µM
Cc1ccc(C2C3=C(CC(C)(C)CC3=O)Nc3[nH]c(=S)[nH]c(=O)c32)cc1 (configuration not stated),-,-,8.91µM,?
CC(C)N1C(=O)N(c2cccc(Cl)c2)C(C)(O)CC1(C)C (configuration not stated),-[0.00184 µM],-,-,-
CSc1ccc(CN(C)C(=O)C(c2ccccc2)c2ccccc2)cc1,8.28µM,-,-,?
Cc1ccc(Cl)c(NC(=O)CSc2n[nH]c(=O)n2C2CC2)c1Cl,-,-,.,?
SMILES,Pf growth 48h,SARS PLP yeast,NS1 function inh,Pf growth 96h
C#CCNC(=O)C1=C[C@H](c2cn(C(C)=O)c3ccccc23)C[C@H](OCc2ccc(CO)cc2)O1,?,-,-,10µM
COc1ccc(-c2c(C#Cc3ccsc3)c3cc(-c4cccc5[nH]ccc45)ccc3n2C)cc1,1.3µM,-,.,2.3µM
c1ccc2c(c1)nc1n2CCN1CCN1CCCC1,-,-,-,-
Cn1c(-c2ccc(=O)[nH]c2)nc2ccccc21,?,-,-,?
O=C(Nc1nc(-c2cccs2)cs1)c1ccc(Cl)cc1,-,-,-,.
Cc1ccc(C)c(N(Cc2cc3ccc(C)cc3[nH]c2=O)C(=O)c2ccco2)c1,?,-,-,7.4µM
Nc1nonc1-n1nnc(C(=O)N/N=C/c2cccc(Cl)c2)c1-c1ccc2c(c1)OCO2,0.074µM,-,-,0.033µM
